Source: PubChem BioAssay (Tox21)
Values without a mark were called inactive. Inconclusive results are not listed. A call without a number means that no potency is given here. Activity calls are given as the source filed them. Unless noted, the call rests on the fitted dose curve; in most records, active means well fitted curve in the direction sought with a large enough effect in the repeat runs; inconclusive means weak or mixed curves; inactive means no such curve, though single readings can be large; an effect the other way counts as inactive or inconclusive.

Tests used:
[1] = target: Thyrotropin receptor (Homo sapiens) (UniProt P16473); assay: qHTS assay to identify small molecule agonists of the thyroid stimulating hormone receptor (TSHR) signaling pathway (AID 1224843; calls by dose curve; further: nearly all actives have a fitted effect of over 45% in size)
Sequence of Thyrotropin receptor (Homo sapiens) (P16473 whole entry, looked up): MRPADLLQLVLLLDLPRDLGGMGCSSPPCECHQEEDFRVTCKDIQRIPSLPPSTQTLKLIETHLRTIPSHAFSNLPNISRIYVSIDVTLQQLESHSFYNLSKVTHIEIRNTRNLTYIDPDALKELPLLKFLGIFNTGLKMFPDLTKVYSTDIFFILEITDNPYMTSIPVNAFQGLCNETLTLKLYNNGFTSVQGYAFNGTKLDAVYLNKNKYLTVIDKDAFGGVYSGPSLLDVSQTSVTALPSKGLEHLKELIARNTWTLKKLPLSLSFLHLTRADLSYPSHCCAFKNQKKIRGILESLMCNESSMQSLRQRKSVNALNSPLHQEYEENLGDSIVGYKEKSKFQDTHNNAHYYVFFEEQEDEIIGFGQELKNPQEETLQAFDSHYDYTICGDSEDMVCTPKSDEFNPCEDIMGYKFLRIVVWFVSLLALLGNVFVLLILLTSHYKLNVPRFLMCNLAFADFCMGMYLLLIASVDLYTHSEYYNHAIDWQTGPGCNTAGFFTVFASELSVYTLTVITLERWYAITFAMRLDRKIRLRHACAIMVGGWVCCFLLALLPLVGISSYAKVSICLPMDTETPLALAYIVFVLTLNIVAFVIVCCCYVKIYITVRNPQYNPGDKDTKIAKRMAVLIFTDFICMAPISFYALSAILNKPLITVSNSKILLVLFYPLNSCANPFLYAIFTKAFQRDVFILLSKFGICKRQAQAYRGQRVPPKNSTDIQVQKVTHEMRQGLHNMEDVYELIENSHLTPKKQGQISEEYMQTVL
Procedure, shortened: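 Cell line HEK293 with TSHR; density 800/well. Exposure 30 min RT. Readout HTRF cAMP (cAMP-d2/anti-cAMP-cryptate), 1 h RT before reading.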

[2] = qHTS assay to identify small molecule agonists of the hypoxia (HIF-1) signaling pathway - cell viability counter screen (AID 1224844; calls by dose curve; further: nearly all actives have a fitted effect of over 50% in size)
Procedure, shortened: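 HRE-bla ME-180 cells in medium with 0.5% dialyzed FBS were preincubated 5 hrs at 37C, exposed to compounds for 17 hrs, then viability was read as CellTiter-Glo luminescence after 30 min at room temperature, in the reporter wells.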

[3] = qHTS assay to identify small molecule agonists of H2AX (AID 1224845; active means well fitted activation curve with a large enough effect in the signal ratio in the repeat runs, not every such curve was filed as active; the % refers to the signal ratio)
Procedure, shortened: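 Wild-type CHO-K1 cells plated overnight, then exposed 3 hr at 37C to compounds at 15 concentrations (0.76% DMSO). Lysed, then HTRF anti-pH2AX(S139)-cryptate/anti-H2AX-d2 detection after 24 hr at room temperature; emissions 665 and 620 nm.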

[4] = qHTS assay to identify small molecule agonists of the hypoxia (HIF-1) signaling pathway (AID 1224846; active means well fitted activation curve with a large enough effect in the signal ratio in the repeat runs, not every such curve was filed as active; the % refers to the signal ratio)
Procedure, shortened: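 HRE-bla ME-180 cells (beta-lactamase reporter under hypoxia response element) were plated at 2,000 cells/well in medium with 0.5% dialyzed FBS, rested 5 hrs, then given compounds in DMSO for 17 hrs at 37C, 5% CO2. Reporter induction was read with CCF4-AM FRET substrate.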

[5] = qHTS assay to identify small molecule agonists of H2AX - cell viability counter screen (AID 1224847; calls by dose curve; further: top concentration of the series differs between compounds; nearly all actives have a fitted effect of over 30% in size)
Procedure, shortened: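 Wild-type CHO-K1 cells (10% FBS medium) were plated overnight at 37C, exposed to compounds at 15 concentrations for 3 hr at 37C (0.76% DMSO final), and viability was read as CellTiter-Glo luminescence after 30 min at room temperature.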

[6] = qHTS RealTime-Glo MT Cell Viability Assay in HepG2 cells - 24 hour (AID 1224867); further: nearly all actives have a fitted effect of over 50% in size
Procedure, shortened: (§1)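 Luminescence read-out: viable HepG2 cells reduce a prosubstrate to a NanoLuc substrate, giving a signal proportional to live cell number. Reads taken at 0, 8, 16, 24, 32 and 40 h of compound exposure at 37 C.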

[7] = qHTS RealTime-Glo MT Cell Viability Assay in HEK293 cells - 32 hour (AID 1224868); further: nearly all actives have a fitted effect of over 50% in size; further: potency means the concentration at half of the fitted maximal effect
Procedure, shortened: (§2)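 Nonlytic real-time viability readout: viable cells convert prosubstrate to NanoLuc substrate, giving luminescence proportional to live cell number. HEK293, 600 cells/well, compound added after 5 h, continuous culture at 37 C.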

[8] = A CellTox Green Cytotoxicity Assay to monitor cytotoxicity in HEK293 cells - 0 hour (AID 1224869); further: nearly all actives have a fitted effect of over 50% in size
Procedure, shortened: (§3)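 HEK293 cells premixed with CellTox Green dye were seeded at 600 cells/well and left 5 h at 37 C/5% CO2 before pin transfer of 23 nL compound in DMSO. Fluorescence from dye bound to dead-cell DNA was read during 40 h treatment.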

[9] = qHTS RealTime-Glo MT Cell Viability Assay in HepG2 cells - 40 hour (AID 1224870); further: nearly all actives have a fitted effect of over 50% in size
Procedure, shortened: (§4)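 HepG2 cells mixed with RealTime-Glo MT reagents (NanoLuc plus cell-permeant prosubstrate) were seeded at 600 cells/well, incubated 5 h at 37 C/5% CO2, then pinned with compounds in DMSO; nonlytic luminescence tracked viability during 40 h treatment.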

[10] = A CellTox Green Cytotoxicity Assay to monitor cytotoxicity in HEK293 cells - 40 hour (AID 1224871); further: nearly all actives have a fitted effect of over 45% in size
Procedure, shortened: as §3

[11] = qHTS RealTime-Glo MT Cell Viability Assay in HEK293 cells - 16 hour (AID 1224872)
Procedure, shortened: as §2

[12] = qHTS RealTime-Glo MT Cell Viability Assay in HepG2 cells - 8 hour (AID 1224873); further: nearly all actives have a fitted effect of over 55% in size
Procedure, shortened: as §4

[13] = qHTS RealTime-Glo MT Cell Viability Assay in HEK293 cells - 40 hour (AID 1224874); details: RealTime-Glo luminescence; max response: stronger effect = lower value; further: nearly all actives have a fitted effect of over 50% in size; further: potency means the concentration at half of the fitted maximal effect
Procedure, shortened: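 HEK293 cells mixed with RealTime-Glo reagents (NanoLuc plus cell-permeant prosubstrate) at 600 cells/well, preincubated 5 h at 37 C/5% CO2, then given 23 nL compound in DMSO. Nonlytic luminescence from viable cells was read at 0, 8, 16, 24, 32 and 40 h.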

[14] = A CellTox Green Cytotoxicity Assay to monitor cytotoxicity in HEK293 cells - 24 hour (AID 1224875); further: series mostly up to about 77 µM; nearly all actives have a fitted effect of over 45% in size
Procedure, shortened: as §3

[15] = A CellTox Green Cytotoxicity Assay to monitor cytotoxicity in HepG2 cells - 16 hour (AID 1224876); further: nearly all actives have a fitted effect of over 45% in size
Procedure, shortened: (§5)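 HepG2 cells were seeded together with the CellTox Green dye at 600 cells/well, left 5 h at 37 C/5% CO2, then given compounds in DMSO. Fluorescence from dye bound to dead-cell DNA was read repeatedly over 40 h of treatment at 37 C.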

[16] = qHTS RealTime-Glo MT Cell Viability Assay in HepG2 cells - 32 hour (AID 1224877); further: nearly all actives have a fitted effect of over 55% in size
Procedure, shortened: as §1

[17] = A CellTox Green Cytotoxicity Assay to monitor cytotoxicity in HepG2 cells - 24 hour (AID 1224878); further: nearly all actives have a fitted effect of over 45% in size
Procedure, shortened: as §5

[18] = A CellTox Green Cytotoxicity Assay to monitor cytotoxicity in HepG2 cells - 40 hour (AID 1224879); further: nearly all actives have a fitted effect of over 40% in size
Procedure, shortened: as §5

Row | SMILES | Potency [1] | Potency [2] | Potency [3] | outcome [4] | Potency [5] | Potency [6] | Potency [7] | Potency [8] | Potency [9] | Potency [10] | Potency [11] | Potency [12] | max response [13] [%] | Potency [14] | Potency [15] | Potency [16] | Potency [17] | Potency [18] | Potency [13]
1 | CC(=O)c1ccc[nH]1 | inactive | inactive | inactive | inactive | inactive | inactive | inactive | inactive | inactive | inactive | inactive | inactive | -0.568 | inactive | inactive | inactive | inactive | inactive | 
2 | CC(=O)C(=O)CC(C)C | inactive | inactive | inactive | inactive | inactive | inactive | inactive |  | inactive | inactive | inactive | inactive | 9.63 |  | inactive | inactive |  | inactive | 
3 | COC(CC(C)CCCC(C)(C)O)OC (stereo unspecified) | inactive | inactive | inactive | inactive | inactive | inactive | inactive | inactive | inactive |  | inactive | inactive | 1.35 | inactive | inactive | inactive | inactive | inactive | 
4 | COC(OC)OC | inactive | inactive | inactive | inactive | inactive | inactive | inactive | inactive |  | inactive | inactive | inactive | 11.5 | inactive |  | inactive | inactive | inactive | 
5 | O=S(=O)(O)CO | inactive | inactive | inactive | inactive | inactive | inactive | inactive | inactive | inactive | inactive | inactive | inactive | 4.46 | inactive | inactive | inactive |  | inactive | 
6 | CC(C)OC(=O)c1ccccc1C(=O)OC(C)C | inactive | inactive | inactive | inactive | inactive | inactive | inactive | inactive |  | inactive | inactive | inactive | -14 | inactive | inactive | inactive | inactive | inactive | 
7 | O=CNNC=O | inactive | inactive | inactive | inactive | inactive | inactive | inactive | inactive | inactive | inactive | inactive | inactive | 10.2 |  | inactive | inactive | inactive |  | 
8 | C/C(C=O)=C\c1ccccc1 | inactive | inactive | inactive | inactive | inactive | inactive | inactive | inactive | inactive |  | inactive | inactive | 0.492 | inactive | inactive | inactive | inactive | inactive | 
9 | C=CCOC(=O)COCCC(C)C | inactive | inactive | inactive | inactive | inactive | inactive | inactive | inactive | inactive | inactive | inactive | inactive | -1.87 |  |  | inactive | inactive | inactive | 
10 | CCOC(=O)c1c(N)sc2c1CCN(Cc1ccccc1)C2 | inactive | inactive | inactive | inactive | inactive | inactive | 21.3 µM (active) | inactive | inactive | inactive |  | inactive |  | inactive | inactive | inactive | inactive |  | 19 µM (active)
11 | Nc1ccn([C@H]2CS[C@@H](CO)O2)c(=O)n1 | inactive | inactive | inactive | inactive | inactive | inactive | inactive | inactive | inactive | inactive | inactive | inactive | -7.77 | inactive | inactive | inactive |  | inactive | 
12 | O=P(O)(O)Oc1ccccc1 | inactive | inactive | inactive | inactive | inactive | inactive | inactive | inactive | inactive |  | inactive | inactive | 12.9 | inactive | inactive | inactive | inactive | inactive | 
13 | CS(=O)(=O)c1ccc([C@@H](C[C@H]2CCC(=O)C2)C(=O)Nc2cnccn2)cc1Cl | inactive | inactive | inactive | inactive | inactive | inactive | inactive |  | inactive | inactive | inactive | inactive | 0.0186 | inactive |  | inactive | inactive |  | 
14 | CSCC[C@H](NC(=O)[C@H](Cc1c[nH]c2ccccc12)NC(=O)CCNC(=O)OC(C)(C)C)C(=O)N[C@@H](CC(=O)O)C(=O)N[C@@H](Cc1ccccc1)C(N)=O | inactive | inactive | inactive | inactive | inactive | inactive | inactive | inactive | inactive | inactive | inactive | inactive | 3.31 | inactive |  | inactive | inactive | inactive | 
